The results in this text go back to PubChem BioAssay (NCI).

Test systems include NCI-H23 lung; NCI-H226 lung; NCI-H322M lung; HOP-62 NSCLC; HOP-92 NSCLC; NCI-H522 lung; A549/ATCC NSCLC; 786-0 renal; COLO 205 colon; DU-145 prostate; K-562 leukemia; MALME-3M melanoma; MDA-MB-231 breast; RXF 393 renal; SF-268 CNS; SF-295 CNS; SF-539 CNS; UACC-257 melanoma; M14 melanoma.
Common to all, as to assay: NCI-60 one-dose screen, 48 h (100 = growth as untreated, 0 = no growth, -100 = all killed)
Holding throughout (conditions): 10 µM unless noted

The panel holds about 83,000 compounds, 20% with a hit somewhere; the sample as a whole holds those more often.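 In brief: 96-well plates, 48 h treatment, single concentration, percent growth endpoint.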 Values without a mark were called inactive. Calls of active or inactive are those of the source. Rule for the calls: active = growth percent below 10; inactive = the rest.

Consider `O=C(CSc1nnc(-c2ccc(NC(=O)c3cccnc3)cc2)o1)Nc1cccc(Br)c1`, for which the growth with NCI-H23 lung was 92.8%; in the test on NCI-H226 lung, 97.7%; in the test on NCI-H322M lung, 97.2%; in the test with HOP-62 NSCLC it was 99.2%; in the test on HOP-92 NSCLC, 88.7%; in the test with NCI-H522 lung, 41.4%. For the same compound, the growth in the test on A549/ATCC NSCLC is 95.1%; in the test with 786-0 renal it was 94.2%; in the test with COLO 205 colon, 88.4%; with DU-145 prostate it was 102%; in the test on K-562 leukemia it was 66.3%; in the test with MALME-3M melanoma, 93.1%. Also, the growth with MDA-MB-231 breast is 93%; with RXF 393 renal it was 111%; in the test on SF-268 CNS it was 102%; in the test on SF-295 CNS, 87.2%; in the test on SF-539 CNS, 70.6%; in the test on UACC-257 melanoma, 102%. The growth in the test with M14 melanoma is 101%.

Consider `C[n+]1cc2c3c(ccc2c2ccc4cc5c(cc4c21)OCO5)OCO3`, for which the growth is -67% (active) in the test with NCI-H23 lung; -87.7% (active) in the test with NCI-H226 lung; -93.8% (active) in the test on NCI-H322M lung; -83.8% (active) with HOP-62 NSCLC; -80.6% (active) in the test with HOP-92 NSCLC; -74.2% (active) in the test on NCI-H522 lung. For the same compound, the growth is -86.2% (active) in the test with A549/ATCC NSCLC; -87.5% (active) with 786-0 renal; -84.5% (active) with COLO 205 colon; -94.4% (active) in the test with DU-145 prostate; -5.22% (active) in the test with K-562 leukemia; -76.9% (active) with MALME-3M melanoma. Further, the growth in the test on MDA-MB-231 breast is -76.2% (active); with RXF 393 renal, -77.1% (active); with SF-268 CNS it was -93.1% (active); with SF-295 CNS it was -63.1% (active); in the test on SF-539 CNS, -71.8% (active); in the test with UACC-257 melanoma, -87.6% (active). Besides, the growth in the test on M14 melanoma is -76.8% (active).

`O=C1NC(=Nc2ccc(Cl)cc2)S/C1=C\c1cn(-c2ccccc2)nc1-c1ccccc1`: the growth with NCI-H23 lung was 93.4%; in the test on NCI-H226 lung, 93.4%; in the test with NCI-H322M lung, 89.5%; with HOP-62 NSCLC, 99.6%; in the test with HOP-92 NSCLC, -0.936% (active); with NCI-H522 lung, 75.4%. In addition, the growth with A549/ATCC NSCLC was 34.9%; with 786-0 renal, 85.5%; in the test on COLO 205 colon it was 96.7%; with DU-145 prostate, 89%; in the test with K-562 leukemia, 92.1%; with MALME-3M melanoma, 83.8%. Also, the growth is 88.4% in the test on MDA-MB-231 breast; 97% in the test with RXF 393 renal; 84.5% with SF-268 CNS; 94.5% in the test with SF-295 CNS; 81% with SF-539 CNS; 91.6% in the test with UACC-257 melanoma. Also, the growth in the test with M14 melanoma was 97.1%.

With `COc1ccc(/C=c2\nc3n(-c4ccccc4)c4nc5c6c(sc5c(=N)n4n-3c2=O)CCCC6)cc1`, the growth is 80.8% in the test on NCI-H23 lung; 69.2% in the test on NCI-H226 lung; 94.6% in the test on NCI-H322M lung; 88.1% in the test on HOP-62 NSCLC; 63.4% with HOP-92 NSCLC; 83.4% in the test with NCI-H522 lung. The growth in the test with A549/ATCC NSCLC is 97.4%; with 786-0 renal, 99.5%; in the test on COLO 205 colon, 111%; in the test on DU-145 prostate, 104%; with K-562 leukemia, 67.2%; in the test on MALME-3M melanoma, 97.4%. Moreover, the growth is 59.9% with MDA-MB-231 breast; 98.4% in the test on RXF 393 renal; 88.8% with SF-268 CNS; 98.4% in the test on SF-295 CNS; 94.9% in the test with SF-539 CNS; 106% in the test on UACC-257 melanoma. Besides, the growth in the test with M14 melanoma was 96.7%.

For `CCN(CC)c1ccc2nc3c4ccccc4c(=NC(=O)c4ccccc4-c4c5ccc(N(CC)CC)cc5[o+]c5cc(N(CC)CC)ccc45)cc-3oc2c1`, the growth in the test with NCI-H23 lung is 10.9%; in the test on NCI-H226 lung it was 76.5%; with NCI-H322M lung it was 11.6%; in the test on HOP-62 NSCLC, 17.4%; in the test with HOP-92 NSCLC, 1.45% (active); with A549/ATCC NSCLC it was 14.5%. For the same compound, the growth is -28.3% (active) with 786-0 renal; -80.1% (active) in the test with COLO 205 colon; -89.4% (active) in the test with DU-145 prostate; -85.7% (active) with K-562 leukemia; 54.9% in the test on MALME-3M melanoma; 52.8% in the test on MDA-MB-231 breast. In addition, the growth in the test with RXF 393 renal was 61.6%; with SF-268 CNS it was 60.5%; in the test on SF-295 CNS it was -50.3% (active); in the test on SF-539 CNS, 67%; in the test with UACC-257 melanoma, 49.7%; in the test on M14 melanoma it was -3.37% (active).

For `COc1ccc(S(=O)(=O)NCCNc2nccc(-c3c(-c4cccc(F)c4)nc4sccn34)n2)cc1`, the growth in the test on NCI-H23 lung was 56.3%; in the test with NCI-H226 lung, 28.1%; in the test with NCI-H322M lung it was 63%; in the test on HOP-62 NSCLC it was 73.4%; in the test with HOP-92 NSCLC, 71.8%; in the test with NCI-H522 lung, 48.1%. Further, the growth with A549/ATCC NSCLC was 22.5%; in the test on 786-0 renal it was 43.1%; with COLO 205 colon, 21.7%; in the test with DU-145 prostate it was 48.3%; in the test with K-562 leukemia, 23%; in the test with MALME-3M melanoma, 49.1%. Besides, the growth in the test on MDA-MB-231 breast is 61.4%; with RXF 393 renal it was 28.8%; in the test on SF-268 CNS it was 35.4%; in the test with SF-295 CNS, 58.5%; in the test on SF-539 CNS it was 77.4%; with UACC-257 melanoma, 66.7%. Also, the growth with M14 melanoma is 38.4%.

For `Cc1cc(NCc2cc(Nc3ccnc4cc(Cl)ccc34)ccc2F)nc(N2CCCC2)n1`, the growth in the test with NCI-H23 lung is 32.9%; in the test with NCI-H226 lung, 65.8%; in the test with NCI-H322M lung, 30.6%; with HOP-62 NSCLC, -13.3% (active); in the test on HOP-92 NSCLC it was 41.3%; in the test on NCI-H522 lung, -40.3% (active). Also, the growth in the test with A549/ATCC NSCLC is 8.66% (active); in the test on 786-0 renal, -83.9% (active); in the test on COLO 205 colon, -78.4% (active); in the test on DU-145 prostate, 10.8%; with K-562 leukemia, -46.2% (active); in the test on MALME-3M melanoma, -65.6% (active). Also, the growth in the test on MDA-MB-231 breast was -49.1% (active); in the test with RXF 393 renal it was -65.5% (active); with SF-268 CNS, -2.08% (active); in the test with SF-295 CNS, -84.4% (active); in the test on SF-539 CNS, -68.5% (active); in the test with UACC-257 melanoma it was -17.8% (active). Also, the growth with M14 melanoma is -71.3% (active).

`Cc1nc2ccccc2n1CC1NC(=O)NC1=O` (stereo unspecified): the growth in the test on NCI-H23 lung was 102%; in the test with NCI-H226 lung it was 98.4%; in the test on NCI-H322M lung, 97.7%; in the test on HOP-62 NSCLC, 93.3%; with HOP-92 NSCLC, 115%; in the test with NCI-H522 lung it was 94.9%. Further, the growth is 98.3% with A549/ATCC NSCLC; 101% in the test on 786-0 renal; 108% in the test with COLO 205 colon; 110% in the test with DU-145 prostate; 99.9% in the test with K-562 leukemia; 102% in the test with MALME-3M melanoma. Moreover, the growth in the test on MDA-MB-231 breast is 102%; in the test on RXF 393 renal, 103%; with SF-268 CNS, 96.1%; in the test on SF-295 CNS it was 107%; with SF-539 CNS, 99.4%; in the test on UACC-257 melanoma, 99.1%. In addition, the growth in the test with M14 melanoma is 105%.
